Inconclusive results are not listed. Activity calls are given as the source filed them. The call rests on the fitted dose curve.
Potency means the concentration at half of the fitted maximal effect.

This test can be described thus: Cell Viability - BJ (AID 421).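 Further: cells exposed to compound for 40 hours at 37 °C before readout.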 The note with it: BJ fibroblast viability, qHTS. From the text: NIH Chemical Genomics Center [NCGC]
NIH Molecular Libraries Screening Centers Network [MLSCN]
National Institutes of Environmental Health Sciences [NIEHS]
National Toxicology Program [NTP]
We have developed a 1536-well cell-based assay for quantitative high throughput screening (qHTS) against a number of cell lines to determine in vitro cytotoxicity of small molecules. This particular assay uses the BJ cell line from ATCC which is derived from normal human foreskin fibroblasts.
NCGC Assay Protocol Summary:
The CellTiter-Glo luminescent cell viability assay (Promega) is a homogeneous method to measure the number of viable cells in culture. The end point readout of this assay is based on quantitation of intracellular ATP, an indicator of metabolic activity, using the luciferase reaction. Luciferase catalyzes the oxidation of beetle Luciferin to oxyluciferin and light in the presence of ATP. The luminescent signal is proportional to amount of ATP present.
Using the CellTiter-Glo luminescent cell viability assay, the amount of cellular ATP was measured in the BJ cell line with complete culture medium following compound treatment for 40 hours. The assay was performed in opaque white Kalypsys 1536-well plates. In the screen, tamoxifen and doxorubicin were used as positive controls. Library compounds were measured for their ability to cause acute toxicity in the cell line, as reflected by a decrease in intracellular ATP levels, in a concentration-dependent manner. Data were normalized to the controls for basal activity (DMSO only) and 100% inhibition (100 uM tamoxifen). AC50 values were determined from concentration-response data modeled with the standard Hill equation.
qHTS protocol fo CellTiter Glo BJ cellular assay
[Step] [Parameter] [Value] [Description]
1. Reagent; 5 uL; 1500 BJ cells/well
2. Time; 5 hr; 37 °C incubation
4. Controls; 23 nL; Tamoxifen 0.34 uM to 100 uM & Doxorubicin 0.02 nM to 100 uM
5. Time; 40 hr; 37 °C incubation
6. Reagent; 5 uL; CellTiter Glo reagent
7. Time; 20 min; Room Temperature
8. Detection; Luminescence; Viewlux plate reader
Keywords: cell viability, cytotoxicity, BJ cell line, luminescence, NTPHTS, NTPHTS_NCGC, NIEHS, EPA, DSSTox, MLSMR, MLSCN, NIH Roadmap, qHTS, NCGC
On the technique in general: Quantitative high-throughput screening tests each substance at several concentrations.
Take `C[C@H](CCC(=O)O)[C@H]1CC[C@H]2[C@@H]3CC[C@@H]4C[C@H](O)CC[C@]4(C)[C@H]3CC[C@]12C`: the Potency is > 92 µM (inactive).

As for `c1ccc2c(c1)[nH]c1ccccc12`, the Potency is > 92 µM (inactive).

On to `C=CC(=O)OCCOCCOCCOCCOC(=O)C=C`, for which the Potency was > 92 µM (inactive).

Regarding `S=C1NC=NC2N=CNC12` (stereo not given), the Potency is 0.22 µM (active).

In the case of `c1ccc2scnc2c1`, the Potency was > 92 µM (inactive).

In the case of `OCCNCCO`, the Potency was > 92 µM (inactive).

In the case of `C1OCOCO1`, the Potency was > 92 µM (inactive).

For the compound `c1ccc2c(c1)c1cccc3ccc4cccc2c4c31`, the Potency was > 92 µM (inactive).

Take `O=C1c2ccccc2C(=O)C1c1ccc2ccccc2n1`: the Potency is 33.1 µM (active).

Turning to `O=C1CCc2ccccc2O1`, the Potency was > 92 µM (inactive).

For the compound `COc1ccc(/C=C/c2cc(OC)cc(=O)o2)cc1`, the Potency was > 92 µM (inactive).

Take `O=C(O)c1ccccc1C(c1ccc(O)cc1)c1ccc(O)cc1`: the Potency was > 92 µM (inactive).

With `Cc1ccc(N)c([N+](=O)[O-])c1`, the Potency is > 92 µM (inactive).

In the case of `O=C(O)CC(C(=O)O)C(CC(=O)O)C(=O)O` (stereo not given), the Potency was > 92 µM (inactive).

As for `O=S(=O)(O)c1ccccc1`, the Potency is > 92 µM (inactive).

Take `CCO`: the Potency is > 92 µM (inactive).

For the compound `O=NO`, the Potency is > 92 µM (inactive).

Take `O=C(O)c1ccc(O)cc1O`: the Potency is > 92 µM (inactive).

With `C=CC(=C)CCC=C(C)C`, the Potency is > 92 µM (inactive).

In the case of `Clc1cc(Cl)c(Cl)c(Cl)c1Cl`, the Potency is > 92 µM (inactive).

Turning to `COc1c2ccoc2cc2oc(=O)ccc12`, the Potency was > 92 µM (inactive).

For `CN(C)C=O`, the Potency was > 92 µM (inactive).

For `Nc1ccc(Cl)cc1Cl`, the Potency is > 92 µM (inactive).

With `O=C(/C=C/c1ccc(O)c(O)c1)O[C@@H](C(=O)O)[C@@H](OC(=O)/C=C/c1ccc(O)c(O)c1)C(=O)O`, the Potency is > 92 µM (inactive).

In the case of `CC(C)=CCCC(C)CCO` (stereo not given), the Potency was > 92 µM (inactive).

As for `Clc1cc(Cl)c(Cl)cc1Cl`, the Potency was > 92 µM (inactive).

`Cc1ccccc1C`: the Potency is > 92 µM (inactive).

In the case of `O=[N+]([O-])c1cccc(Cl)c1Cl`, the Potency is > 92 µM (inactive).

`ClCCCl`: the Potency was > 92 µM (inactive).

`C/C=C\c1ccc(OC)cc1`: the Potency was > 92 µM (inactive).

As to `Cc1cccc([N+](=O)[O-])c1C`, the Potency was > 92 µM (inactive).

As to `Cc1ccc([N+](=O)[O-])c(C)c1`, the Potency is > 92 µM (inactive).

Take `COc1ccc2nc(N)sc2c1`: the Potency is > 92 µM (inactive).

Consider `CCC(O)OC(O)CC` (stereo not given), for which the Potency was > 92 µM (inactive).

Consider `COc1cc(/C=C/c2ccccc2)oc(=O)c1`, for which the Potency is > 92 µM (inactive).

As for `CCCCCCCCCCCCCCC1CO1` (stereo not given), the Potency is > 92 µM (inactive).

With `C=CCOC(=O)c1ccccc1C(=O)OCC=C`, the Potency is > 92 µM (inactive).

As for `CC1(C)CC(N=C=O)CC(C)(CN=C=O)C1` (stereo not given), the Potency is > 92 µM (inactive).

On to `CCCCOCCO`, for which the Potency is > 92 µM (inactive).

Consider `NC1=NC(S)C2N=CN=C2N1` (stereo not given), for which the Potency is 0.218 µM (active).

The values are drawn from PubChem BioAssay (NCATS).
